SARS PLP yeast = blocks SARS-CoV papain-like protease in a yeast assay; S. cerevisiae expressing SARS-CoV PLpro, growth rescue; hit rate 0.19% among 330,000; AID 485353; Potency, µM (titrated, usually from 32.9 µM), hits mostly activators; calls by dose curve; note: nearly all actives have a fitted effect of over 55% in size
Sm TGR block = blocks Schistosoma mansoni thioredoxin glutathione reductase; purified TGR, DTNB reduction, TNB absorbance 405 nm; Potency, µM (top dose mostly 114 µM), actives largely listed as inhibitors; hit rate 3% among 360,000; note: nearly all actives have a fitted effect of over 60% in size
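TGR 20 nM + NADPH 100 uM (dispensed conc.), cpd preinc 15 min RT; start with NADPH (500 uM addition) then DTNB (15 mM addition). Kinetic TNB absorbance, 405 nm filter. Four-parameter Hill fit across titration.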
AmpC detergent = AmpC beta-lactamase inhibition with detergent present; AID 485294; hit rate 0.041% among 370,000; Potency, µM (highest dose often 114 µM), usual class: inhibitors; AmpC hydrolysis of nitrocefin, absorbance 480 nm, 0.01% Triton; note: nearly all actives have a fitted effect of over 25% in size
Target sequence (P00811 whole entry, looked up): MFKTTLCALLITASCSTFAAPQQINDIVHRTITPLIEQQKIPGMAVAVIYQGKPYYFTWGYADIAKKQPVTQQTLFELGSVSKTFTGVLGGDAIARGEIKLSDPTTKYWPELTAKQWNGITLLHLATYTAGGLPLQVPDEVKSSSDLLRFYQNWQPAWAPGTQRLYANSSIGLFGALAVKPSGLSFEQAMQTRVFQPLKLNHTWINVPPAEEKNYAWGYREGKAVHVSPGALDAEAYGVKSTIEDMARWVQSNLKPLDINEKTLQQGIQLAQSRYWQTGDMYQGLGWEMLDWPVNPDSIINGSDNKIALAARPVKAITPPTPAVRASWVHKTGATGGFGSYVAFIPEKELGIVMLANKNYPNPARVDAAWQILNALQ
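20 mM phosphate pH 7.0 + 0.01% (detergent screen) or 0.0001% Triton X-100; 5.3 nM AmpC reagent; cpd preinc 15 min RT; nitrocefin (800 uM stock) to start; A480 q20 s × 4 min; Activity was normalised to no-enzyme and no-compound control wells.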
Pf growth 96h = P. falciparum growth inhibition at 96 hours | P. falciparum luciferase reporter growth, 96 h | Potency, µM (doses to about 28.7 µM), actives largely listed as inhibitors | hit rate 6.9% among 320,000
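Two parasite generations (96 h, 37 C, 5% CO2) of compound exposure in infected erythrocytes (0.05% parasitemia, 2% hematocrit). Luciferase-reporter P. falciparum; decreased luminescence indicates inhibited growth, aimed at apicoplast-acting delayed death.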
Pf growth 48h = P. falciparum growth inhibition at 48 hours (one generation). hit rate 5.9% among 310,000. P. falciparum luciferase growth in erythrocytes, 48 h. AID 504832. Potency, µM (titrated, usually from 28.7 µM), usual class: inhibitors
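A one-generation exposure of luciferase-tagged malaria parasites in RPMI 1640/Albumax erythrocyte culture, 37 C and 5% CO2. Inhibition is inferred from decreased luminescence after adding detection reagent.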
AmpC inh no detg = AmpC beta-lactamase inhibition without detergent; hit rate 0.52% among 330,000; P00811; Potency, µM (titrated, usually from 57.1 µM), hits mostly inhibitors; AmpC nitrocefin hydrolysis, absorbance 480 nm, 0.0001% Triton; AID 485341; note: nearly all actives have a fitted effect of over 20% in size
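AmpC (5.3 nM in the dispensed reagent) in 20 mM phosphate pH 7.0 with 0.01% (detergent screen) or 0.0001% Triton X-100 was preincubated with compounds for 15 min at room temperature. Nitrocefin was then added from an 800 uM solution, and hydrolysis was followed at 480 nm.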
Each line names hits and unclear results; the compound was inactive in the other large screens. An excerpt weighted towards active compounds, which were near 12% of everything screened. Unless noted, calls come from the whole dose curve; as a rule, active = well fitted curve in the direction sought with a large enough effect; inconclusive = small, poorly fitted or top-dose-only effect, or another doubt; inactive = no such curve, though single readings can be large; an effect the other way counts as inactive or inconclusive.

Cn1nc(C(=O)Nc2nc(-c3ccccn3)cs2)c2ccccc2c1=O	AmpC detergent inconclusive, Pf growth 96h 3.3µM, Pf growth 48h 4.1µM
Cc1ccc(S(=O)(=O)Nc2cc3c(C(=O)OCc4ccccc4)c(C)oc3c3ccccc23)c(C)c1	none (no result: SARS PLP yeast, Pf growth 96h, Pf growth 48h, AmpC inh no detg)
O=C(CCc1nc2ccccc2c(=O)[nH]1)N1CCN(S(=O)(=O)c2ccccc2Br)CC1	SARS PLP yeast inconclusive, Pf growth 96h inconclusive, Pf growth 48h inconclusive
Cc1ccc2sc(NNC(=O)c3cc(-c4cccs4)nc4ccccc34)nc2c1C	AmpC detergent inconclusive, Pf growth 96h 10.4µM, Pf growth 48h inconclusive, AmpC inh no detg inconclusive
Cc1ccc(C(=O)NCCCNC(=O)c2ccccn2)cc1	none
Cc1cc(C)n(-c2nc(NCCC(C)C)c3c4c(sc3n2)COC(C)(C)C4)n1	AmpC detergent inconclusive, Pf growth 96h 3.7µM (no result: Pf growth 48h)
O=C(Nc1ccc(Cl)cc1)Nc1nc(-c2sccc2Br)cs1	Pf growth 96h 9.3µM, Pf growth 48h 8.3µM
O=[N+]([O-])c1ccc(/C=N/NC(=S)Nc2ccccc2)o1	Sm TGR block inconclusive
O=[N+]([O-])c1ccc(NCCO)c2ncccc12	none
COc1ccccc1NC(=O)C1CCN(S(=O)(=O)c2ccc3c(c2)NC(=O)C(C)S3)CC1 (configuration not stated)	Pf growth 96h inconclusive, Pf growth 48h 12µM
COc1cc(C(=O)O/N=C(\N)c2ccncc2)cc(OC)c1OC	Pf growth 96h inconclusive, Pf growth 48h 9.3µM
O=C(c1ccccc1)N1N=C(c2ccccc2)CC1c1ccccc1O (configuration not stated)	Pf growth 48h inconclusive, AmpC inh no detg inconclusive
CCN(Cc1nc2cc(Cl)ccc2c(=O)[nH]1)C(=O)c1nn(C)c(=O)c2ccccc12	Pf growth 96h inconclusive, Pf growth 48h 8.3µM
O=C(Nc1cc(Cl)ccc1Cl)c1cc(S(=O)(=O)N2CCCc3ccccc32)ccc1F	none (no result: SARS PLP yeast, Pf growth 96h, Pf growth 48h, AmpC inh no detg)
CCOc1ccc(-n2c(=O)c3sccc3n(Cc3ccc(C)cc3)c2=O)cc1	Pf growth 96h inconclusive
Cc1ccc(C)n1-c1ccc2c(c1)COC2=O	Sm TGR block 11.2µM, Pf growth 48h inconclusive
COc1cccc(NC(=O)c2c(C)oc3nc(C)nc(N4CCCC4)c23)c1	none (no result: SARS PLP yeast, Pf growth 96h, Pf growth 48h, AmpC inh no detg)
COc1ccccc1-n1nnnc1SCC(=O)NCC1(N2CCOCC2)CCCCC1	Pf growth 96h inconclusive, Pf growth 48h inconclusive
COc1ccc(CCN2CCC(CNC(=O)c3cnn(-c4ccc(C)cc4)c3C3CCN(C(=O)OC(C)(C)C)CC3)CC2)cc1	none (no result: SARS PLP yeast, Pf growth 96h, Pf growth 48h, AmpC inh no detg)
CC(C)CCNC(=O)c1ccc2c(c1)NC(=O)C(C(C)C)N2 (configuration not stated)	none (no result: SARS PLP yeast, Pf growth 96h, Pf growth 48h, AmpC inh no detg)
COc1ccc2c(c1)c1c(c(=O)n(Cc3ccccc3)c(=O)n1Cc1ccccc1)n2C	none (no result: SARS PLP yeast, Pf growth 96h, Pf growth 48h, AmpC inh no detg)
CCc1ccc(NC(=O)C2CCCN2c2nn3c(=O)cc(C)nc3s2)cc1 (configuration not stated)	Pf growth 96h 13.1µM
CC(=O)OCc1cnc(C)c2oc(=O)c(C(=O)Nc3cccc(F)c3)cc12	none (no result: SARS PLP yeast, Pf growth 96h, Pf growth 48h, AmpC inh no detg)
Cc1ccc(NC2=Nc3ccccc3N3C2=Nc2c(c(C)nn2-c2ccccc2)C3c2ccc(O)c(O)c2)cc1 (configuration not stated)	Pf growth 96h inconclusive, Pf growth 48h inconclusive
CCOc1ccccc1C(=O)Nc1ccc(NC(=O)c2ccccc2)cc1	none
CCN(CC(=O)NC(c1ccccc1)c1ccccc1)Cc1nc2ccccc2c(=O)[nH]1	Pf growth 96h 7.4µM, Pf growth 48h 12µM
CCOc1ccc(C(=O)C[n+]2cccc3cc(C)ccc32)cc1	AmpC detergent inconclusive, Pf growth 48h 8.28µM
N#Cc1ccccc1S(=O)(=O)N1CCN(CC(=O)Nc2ccccc2C(=O)NC2CC2)CC1	Pf growth 96h inconclusive, Pf growth 48h inconclusive
CCOC(=O)c1ccccc1NC(=O)N1CCn2c(C)ccc2C1CC (configuration not stated)	Sm TGR block 7.1µM (no result: Pf growth 96h)
C[C@]12CCC(=O)CC1CCC1C2CC[C@]2(C)C(OC(=O)CCC(=O)O)CCC12 (some centres not stated)	none
CCN(CC)C(=O)CC(c1ccc(N(C)C)cc1)c1c(OC)cc(OC)c2c(-c3ccccc3)cc(=O)oc12 (configuration not stated)	Pf growth 96h 2.1µM, Pf growth 48h 3.7µM
Nc1nonc1-c1nc2ccccc2n1CC(=O)Nc1ccccc1	none
Cc1csc2nc(CSc3ccc(Cl)cc3)cn12	Sm TGR block inconclusive, Pf growth 96h 3.7µM
Cc1ccc2ccc(C(Nc3cccc(C(F)(F)F)c3)c3cccnc3)c(O)c2n1 (configuration not stated)	SARS PLP yeast 10µM, Sm TGR block 2.2µM, Pf growth 96h inconclusive, Pf growth 48h inconclusive
C=CCNC(=S)NNC(=O)c1ccco1	none (no result: Sm TGR block)
N#Cc1c(NC(=O)CSc2ncn[nH]2)sc2c1CCCCC2	Pf growth 48h 9.3µM (no result: Pf growth 96h)
CCSC1(SCC)N=C(N)C2(C#N)C(c3ccc(OC)c(OC)c3OC)C12C#N (configuration not stated)	Sm TGR block 14.1µM, Pf growth 48h inconclusive
COC(=O)c1[nH]c2ccc(Br)cc2c1NC(=O)CN1CCCc2ccccc21	Pf growth 96h 10µM, Pf growth 48h inconclusive
CCCN(CCC)CCNC(=O)c1sc2nc3n(c(=O)c2c1C)CCCCC3	none (no result: SARS PLP yeast, Pf growth 96h, Pf growth 48h, AmpC inh no detg)
CCc1nn(CC(=O)NCCC(C)C)c(=O)c2cc3occc3n12	none (no result: SARS PLP yeast, Pf growth 96h, Pf growth 48h, AmpC inh no detg)
O=C(Nc1ccc(C(O)(C(F)(F)F)C(F)(F)F)cc1)c1ccc(Cl)c([N+](=O)[O-])c1	Pf growth 96h 10µM, Pf growth 48h 12µM (no result: SARS PLP yeast)
Cc1c(Cl)c(=O)oc2cc(OC(C)C)ccc12	Pf growth 48h inconclusive
COc1ccc(S(=O)(=O)Nc2cc3c4c(oc3c3ccccc23)CC(C)(C)CC4=O)cc1	Pf growth 96h inconclusive, Pf growth 48h inconclusive
O=c1c2ccccc2nc2n1CC/C2=C/N1CCN(c2cccc(C(F)(F)F)c2)CC1	Sm TGR block 32µM, Pf growth 48h inconclusive
O=C(NCC(=O)N1CCN(S(=O)(=O)c2ccc3c(c2)OCCO3)CC1)c1ccccc1Cl	Pf growth 96h inconclusive, Pf growth 48h inconclusive
CCN(CC)S(=O)(=O)c1ccc(C(=O)N2CCN=C2SCc2cccnc2)cc1	none

Bioassay records from PubChem BioAssay.
